Where a name gives a salt, the structure may show the parent alone. ± gives the standard deviation of the averaged measurements. Over roughly 2,000 compounds, “relative cell viability vs DMSO, compound alone” has its median near 1.1; the lowest 2% begin near 0.29. The full list was thinned out, with the lowest values kept by preference.
test system: TE10; assay: relative cell viability vs DMSO, compound alone (fraction); TE10 is an esophageal squamous carcinoma line; higher = less cytotoxic; conditions: 2 µM; 48 h
Protocol: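 TE10 ESCC cells (1,000/well, 384-well plates) were treated with Selleck bioactive library compounds at 2 uM alone for 48 h. Viability was read by CellTiter-Glo and expressed relative to DMSO wells. Two technical replicates (A, B).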

`COC(=O)[C@H](Cc1ccccc1)NC(=O)[C@@H](N)CC(=O)O` [Aspartame] and `CC(NC(=O)C(Cc1ccccc1)NC(=O)OCc1ccccc1)C(=O)CF` (stereo unspecified) are within error of each other in relative cell viability: 1.06 ± 0.036 for the first, 1.14 ± 0.064 for the second.

Going from `CC(C)C[C@H](NC(=O)[C@H](CCc1ccccc1)NC(=O)CN1CCOCC1)C(=O)N[C@@H](Cc1ccccc1)C(=O)N[C@@H](CC(C)C)C(=O)[C@@]1(C)CO1` [Carfilzomib (PR-171)] to `COc1ccc(C[C@H](NC(=O)[C@H](C)NC(=O)CN2CCOCC2)C(=O)N[C@@H](Cc2ccccc2)C(=O)[C@@]2(C)CO2)cc1`, the relative cell viability falls from 0.0894 ± 0.0027 to 0.0804 ± 0.0014.

Compared with `O=C(Cc1ccc(-c2ccc(OCCN3CCOCC3)cc2)cn1)NCc1ccccc1`, `CC(C)(C)c1cc(NC(=O)Nc2ccc(-c3cn4c(n3)sc3cc(OCCN5CCOCC5)ccc34)cc2)no1` [Quizartinib (AC220)] is lower in relative cell viability: 0.816 ± 0.05 for the first, 0.594 ± 0.04 for the second.

First: CC(=O)NC(Cc1ccc(O)cc1)C(=O)NC(CCCN=C(N)N)C(=O)NC(Cc1ccccc1)C(N)=O (stereo unspecified)
Second: COC[C@H](NC(=O)c1cnc(C)s1)C(=O)N[C@@H](COC)C(=O)N[C@@H](Cc1ccccc1)C(=O)[C@@]1(C)CO1 [Oprozomib (ONX 0912)]
The relative cell viability of the first is higher: 0.828 ± 0.052 for the first, 0.0586 ± 0.0043 for the second.

`CC(C)c1nc(CN(C)C(=O)N[C@@H](CCN2CCOCC2)C(=O)N[C@H](CC[C@H](Cc2ccccc2)NC(=O)OCc2cncs2)Cc2ccccc2)cs1` [Cobicistat (GS-9350)] and `CC(C)c1nc(CN(C)C(=O)N[C@H](C(=O)N[C@@H](Cc2ccccc2)C[C@H](O)[C@H](Cc2ccccc2)NC(=O)OCc2cncs2)C(C)C)cs1` [Ritonavir] are within error of each other in relative cell viability: 1.11 ± 0.05 for the first, 1.13 ± 0.062 for the second.

Going from `CC(C)CC(CC(=O)NO)C(=O)N[C@@H](Cc1ccc2ccccc2c1)C(=O)N[C@@H](C)C(=O)NCCN` (stereo partly specified) to `CC(C)C[C@@H](C=O)NC(=O)[C@H](CC(C)C)NC(=O)[C@H](CC(C)C)NC(=O)OCc1ccccc1`, the relative cell viability falls from 1.04 ± 0.077 to 0.0786 ± 0.0013.

First: C[C@H](N[C@@H](CCc1ccccc1)C(=O)O)C(=O)N1CCC[C@H]1C(=O)O [Enalaprilat Dihydrate]
Second: CCCC[C@@H](C=O)NC(=O)[C@H](CC(C)C)NC(=O)OCc1ccccc1 [Calpeptin]
The relative cell viability of the first is higher: 1.12 ± 0.029 for the first, 1 ± 0.021 for the second.

First: O=C(NCC1(c2nc(-c3ccccc3)cs2)CCOCC1)c1cccc(-c2noc(C(F)(F)F)n2)c1
Second: Cc1ccc(C(=O)Nc2cccc(C(F)(F)F)c2)cc1Nc1nc(-c2cccnc2)nc2c1cnn2C
The relative cell viability of the first is lower: 0.8055 ± 0.0031 for the first, 1.13 ± 0.043 for the second.

Going from `C/C(=N\NC(=O)c1cccc(S(=O)(=O)N2CCOCC2)c1)c1cc(Cl)ccc1O` to `Cc1c(C(=O)Nc2ccc(N3CCC(N4CCOCC4)CC3)c(C#N)c2)cnn1-c1ccc(Cl)cc1`, the relative cell viability rises from 0.87899 ± 0.00067 to 1.08 ± 0.024.

`CC1(COc2ccc3c(c2)ncn3-c2ccc3cccc(N4CCC(N)CC4)c3n2)COC1` and `Cn1cc(-c2ccc3ncc(Cc4ccc5ncccc5c4)n3n2)cn1` are within error of each other in relative cell viability: 1.1 ± 0.033 for the first, 1.13 ± 0.055 for the second.

Compared with `O=C(NCc1ccc(Oc2ccccc2)cc1)c1nc(-c2cc(Br)c(O)c(Br)c2)no1`, `CN(C)Cc1cccc(N=C(c2ccccc2)c2c(O)[nH]c3cc(C(=O)N(C)C)ccc23)c1` is lower in relative cell viability: 1.17 ± 0.012 for the first, 0.903 ± 0.035 for the second.

`CNC(=C[N+](=O)[O-])NCCSCc1csc(CN(C)C)n1` [Nizatidine] and `CC(C)CCNC(=O)[C@H](CC(C)C)NC(=O)[C@H]1O[C@@H]1C(=O)O` [Loxistatin Acid (E-64C)] are within error of each other in relative cell viability: 1.08 ± 0.056 for the first, 1.1 ± 0.019 for the second.

`CC(=O)N[C@H]1[C@H]([C@H](O)[C@H](O)CO)OC(C(=O)O)=C[C@@H]1NC(=N)N` [Zanamivir] and `OC[C@@H](O)[C@@H](O)[C@@H](O)CO` [Ribitol] are the same in relative cell viability: 1.13 ± 0.049 for the first, 1.126 ± 0.0056 for the second.

Going from `CO/N=C(\C(=O)N[C@@H]1C(=O)N2C(C(=O)OCOC(=O)C(C)(C)C)=C(/C=C\c3scnc3C)CS[C@H]12)c1csc(N)n1` [Cefditoren Pivoxil] to `CN(C)c1cc(NC(=O)CNC(C)(C)C)c(O)c2c1CC1CC3C(N(C)C)C(=O)C(C(N)=O)=C(O)C3(O)C(=O)C1=C2O` (stereo unspecified) [Tigecycline], the relative cell viability rises from 0.991 ± 0.099 to 1.111 ± 0.0089.

Compared with `C[C@]12C=CC(=O)C=C1CC[C@H]1[C@@H]3C[C@@H](O)[C@](O)(C(=O)CO)[C@@]3(C)C[C@H](O)[C@@]12F` [Triamcinolone], `CCCCC(=O)O[C@]1(C(=O)CO)[C@@H](C)C[C@H]2[C@@H]3CCC4=CC(=O)C=C[C@]4(C)[C@@]3(F)[C@@H](O)C[C@@]21C` [Betamethasone valerate (Betnovate)] is lower in relative cell viability: 0.9665 ± 0.0039 for the first, 0.865 ± 0.078 for the second.

Going from `CC(C)(C)C(=O)Nc1ccc2c(c1)C(=O)C(=O)c1ccccc1-2` to `CC1=CC(=O)c2ccccc2C1=O` [Menadione], the relative cell viability rises from 0.0653 ± 0.0041 to 0.981 ± 0.01.

First: CC(=O)Nc1ccccc1 [Acetanilide]
Second: O=C(/C=C/c1cccc(S(=O)(=O)Nc2ccccc2)c1)NO [Belinostat (PXD101)]
The relative cell viability of the first is higher: 0.976 ± 0.25 for the first, 0.216 ± 0.0062 for the second.

Going from `O=C(Nc1cccc(C(F)(F)F)c1)Nc1cc(S(=O)(=O)NC2CC2)ccc1-c1ccsc1` to `Cc1ccc(NC(=O)c2ccc(CN3CCN(C)CC3)cc2)cc1Nc1nc(-c2cccnc2)cs1` [Masitinib (AB1010)], the relative cell viability rises from 0.982 ± 0.031 to 1.084 ± 0.0069.

`Cn1c2ccccc2c2c3c(c4c5ccccc5n(CCC#N)c4c21)CNC3=O` and `Cc1c(C(=O)Nc2ccc(Oc3ccnc4[nH]cc(-c5ccccc5)c34)c(F)c2)c(=O)n(-c2ccc(F)cc2)n1C` are the same in relative cell viability: 1 ± 0.081 for the first, 1 ± 0.027 for the second.

Going from `CN1CCc2nc(C(=O)N[C@@H]3C[C@@H](C(=O)N(C)C)CC[C@@H]3NC(=O)C(=O)Nc3ccc(Cl)cn3)sc2C1` [Edoxaban] to `CC(=O)Oc1cc2c(s1)CCN(C(C(=O)C1CC1)c1ccccc1F)C2` (stereo unspecified) [Prasugrel], the relative cell viability rises from 1.09 ± 0.014 to 1.139 ± 0.0097.

`NC(=O)C1CCCc2c1[nH]c1ccc(Cl)cc21` (stereo unspecified) [EX 527 (Selisistat)] and `CNc1nc(-c2ccc3c(N)n[nH]c3c2)cc(N2C[C@@H](C(=O)NC3CCCCC3)CC[C@H]2C)n1` are within error of each other in relative cell viability: 0.983 ± 0.2 for the first, 1.05 ± 0.037 for the second.

`CCOC(=O)c1ccc(NC(=O)O[C@H]2[C@H](OC(=O)Nc3ccc4c(c3)OCO4)[C@@H](OC(=O)Nc3ccc4c(c3)OCO4)[C@@H](OC)O[C@@H]2CO)cc1` and `COc1cc(Nc2nc3ccccc3nc2NS(=O)(=O)c2ccc(NC(=O)c3ccc(C)c(OC)c3)cc2)cc(OC)c1` are within error of each other in relative cell viability: 1.16 ± 0.047 for the first, 1.15 ± 0.067 for the second.

Compared with `COc1nc(N)nc2c1ncn2[C@@H]1O[C@H](CO)[C@@H](O)[C@@H]1O` [Nelarabine], `CNc1ncnc2c1ncn2[C@@H]1O[C@H](CO)[C@@H](O)[C@H]1O` [N6-methyladenosine (m6A)] is lower in relative cell viability: 1.11 ± 0.05 for the first, 0.9679 ± 0.0062 for the second.

First: COc1ccc(C[C@H](N)C(=O)N[C@H]2[C@@H](O)[C@H](n3cnc4c(N(C)C)ncnc43)O[C@@H]2CO)cc1 [Puromycin 2HCl]
Second: CCOc1cc([C@@H](CS(C)(=O)=O)N2C(=O)c3cccc(NC(C)=O)c3C2=O)ccc1OC
The relative cell viability of the first is lower: 0.133 ± 0.042 for the first, 0.887 ± 0.18 for the second.

First: COc1cc2c(NC3CCN(CC4CCCCC4)CC3)nc(N3CCCN(C(C)C)CC3)nc2cc1OCCCN1CCCCC1
Second: CCCc1nn(C)c2c(=O)[nH]c(-c3cc(S(=O)(=O)N4CCN(C)CC4)ccc3OCC)nc12 [Sildenafil Citrate]
The relative cell viability of the first is lower: 1 ± 0.13 for the first, 1.2 ± 0.029 for the second.

`O=C(O)CCCC[C@@H]1SC[C@@H]2NC(=O)N[C@@H]21` [Biotin (Vitamin B7)] and `CCCCC(=O)O[C@H]1CC[C@H]2[C@@H]3CCc4cc(O)ccc4[C@H]3CC[C@]12C` [Estradiol valerate] are within error of each other in relative cell viability: 0.999 ± 0.036 for the first, 1.07 ± 0.1 for the second.

`CN[C@@H]1[C@H](O)[C@H](NC)[C@H]2O[C@@]3(O)C(=O)C[C@@H](C)O[C@H]3O[C@@H]2[C@H]1O` [Spectinomycin HCl] and `CC(=O)O[C@]1(C(C)=O)CC[C@H]2[C@@H]3C[C@H](C)C4=CC(=O)C=C[C@]4(C)[C@@]3(F)[C@@H](O)C[C@@]21C` [Fluorometholone Acetate] are within error of each other in relative cell viability: 1.03 ± 0.12 for the first, 0.914 ± 0.099 for the second.

`Cn1cc(/C=C/C(=O)c2cccc(F)c2)cc1/C=C/C(=O)NO` and `O=C(C=Cc1ccccc1)NC(NC(=S)Nc1ccc(Cl)cc1)C(Cl)(Cl)Cl` (stereo unspecified) are within error of each other in relative cell viability: 1.11 ± 0.077 for the first, 1.07 ± 0.03 for the second.

Compared with `COc1cc(Nc2ncc(F)c(Nc3ccc4c(n3)NC(=O)C(C)(C)O4)n2)cc(OC)c1OC`, `COc1c(N2C[C@@H]3CCCN[C@@H]3C2)c(F)cc2c(=O)c(C(=O)O)cn(C3CC3)c12` [Moxifloxacin HCl] is higher in relative cell viability: 0.96 ± 0.015 for the first, 1.18 ± 0.016 for the second.

Going from `COc1cc(Nc2ncc(F)c(Nc3ccc4c(n3)NC(=O)C(C)(C)O4)n2)cc(OC)c1OC` [R406 (free base)] to `Cn1cc(-c2[nH]c3cc(NC(=O)[C@H](N)C4CCCCC4)cc4c3c2C=NNC4=O)cn1`, the relative cell viability rises from 0.844 ± 0.051 to 1.05 ± 0.075.

`Nc1nc(N)c(N=O)c(OCC2CCCCC2)n1` and `C[C@]12CC[C@@H]3c4ccc(O)cc4CC[C@H]3[C@@H]1CC[C@@H]2OC(=O)CCC1CCCC1` [Estradiol Cypionate] are within error of each other in relative cell viability: 1.03 ± 0.023 for the first, 1.13 ± 0.085 for the second.

Compared with `O=C(Cc1ccccc1)Nc1nnc(CCSCCc2nnc(NC(=O)Cc3ccccc3)s2)s1`, `Cc1cnc(NC(=O)C2=C(O)c3ccccc3S(=O)(=O)N2C)s1` [Meloxicam] is higher in relative cell viability: 0.866 ± 0.049 for the first, 1.11 ± 0.045 for the second.

`Cc1ccc(S(=O)(=O)C=CC#N)cc1` and `CC(C)(C)c1ccc(S(=O)(=O)/C=C/C#N)cc1` are within error of each other in relative cell viability: 0.063 ± 0.0047 for the first, 0.0635 ± 0.0029 for the second.

First: O=C(c1cn(Cc2cncn2Cc2ccc(Br)cc2)cc1-c1cccc2ccccc12)N1CCOCC1
Second: CCc1cc(/C(C)=N/OCc2ccc(C3CCCCC3)c(C(F)(F)F)c2)ccc1CN1CC(C(=O)O)C1 [BAF312 (Siponimod)]
The relative cell viability of the first is lower: 0.958 ± 0.015 for the first, 1.1 ± 0.07 for the second.

`O=C(O)c1cc(/N=N/c2ccc(O)c(C(=O)O)c2)ccc1O` [Olsalazine Sodium] and `CC(=O)N[C@@H](CC(C)C)C(=O)N[C@@H](CC(C)C)C(=O)N[C@H](C=O)CCCNC(=N)N` [Leupeptin Hemisulfate] are within error of each other in relative cell viability: 1.12 ± 0.12 for the first, 1.09 ± 0.015 for the second.

In the case of `CCCCC(C=O)NC(=O)C(CC(C)C)NC(=O)C(CC(C)C)NC(C)=O` (stereo unspecified), the relative cell viability is reported as 0.266 ± 0.011.
